Assay results published in PubChem BioAssay AID463212 (Sanford-Burnham Center for Chemical Genomics, 2010).
About 4,400 (1.3%) of roughly 330,000 compounds were called active. Many of the other results were omitted from the sample, so actives are more common in it than they were. Values without a mark were called inactive.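 The calls were made as follows: active = growth inhibition of the mutant yeast at or above 50%; inactive = the rest.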

Experiment: growth inhibitors of tim23-1 mutant yeast, primary screen, luminescence, uHTS (AID 463212);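 also: temperature-sensitive mutant grown at 25 °C; plate controls were DMSO-treated mutant yeast for no effect and medium wells lacking yeast for full effect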
Conditions: S. cerevisiae tim23-1 growth, BacTiter-Glo luminescence, 24 h; at 20 µM; stronger effect = higher value

Structure (SMILES)	inhibition
O=c1c2ccccc2nc(-c2ccc(Cl)cc2Cl)n1-c1ccncc1	35.9%
COC(=O)C1=C(c2cc3ccccc3s2)C[C@@H]2CC[C@H]1N2C(=O)NCc1cccc2ccccc12	34.5%
COc1cccc(CN2CCCC(C(=O)c3ccccc3SC)C2)c1O (stereo not given)	8.13%
O=c1c2ccccc2nc(-c2ccco2)n1-c1ccc(Br)cn1	29%
Cc1ccc(-c2nc3ccccc3c(=O)n2-c2ccc(Br)cn2)cc1	52.7% (active)
COc1ccc(N2C(=O)/C(=C/c3ccco3)C(=O)NC2=S)cc1	11.6%
O=C1NC(=O)N(c2ccccc2)C(=O)/C1=C/c1ccc([N+](=O)[O-])s1	41.2%
CC(=O)N1CN2CN(C(C)=O)CC(C(=O)c3ccc(Br)cc3)(C2)C1	0.81%
COC(=O)C1=C(c2ccc(F)cc2OCc2ccccc2)C[C@@H]2CC[C@H]1N2C(=O)NCc1ccc(C(C)(C)C)cc1	19.7%
COP(=O)(OC)C(NC(=O)c1ccc(C)cc1)C(Cl)(Cl)Cl (stereo not given)	-17.8%
Cc1cc2ccccn2c1C(C[N+](=O)[O-])c1c(F)cccc1Cl (stereo not given)	69.2% (active)
COC(=O)C1=C(c2ccc(Cl)c(C(F)(F)F)c2)C[C@@H]2CC[C@H]1N2C(=O)NC(C)C	21.8%
COc1cccc(N2C(=O)NC(=O)/C(=C\c3ccc([N+](=O)[O-])s3)C2=O)c1	50.5% (active)
O=c1c2ccccc2nc(-c2ccccc2)n1-c1ccccn1	14.3%
CCC(C)n1c(O)c(/C=N/Nc2nc3c(c(=O)n(C)c(=O)n3C)n2C)c(=O)[nH]c1=S (stereo not given)	1.46%
